Data published in ChEMBL document CHEMBL3988442, “University of Dundee, Small-Polar-MMV Screening Library” (2021).

Experiments:
[1] = molecular target: T1, Aspartate--tRNA(Asp/Asn) ligase (Mycobacterium tuberculosis (strain ATCC 25618 / H37Rv)) (UniProt P9WFW3); test: Assay for Asp RNA synthetase-1 from Mycobacterium tuberculosis; format: functional; parameters: scale not given: direction of the effect not stated beside the values; details: 30 µM; also: in the data most compounds retested in dose-response had high values
T1 sequence (whole entry): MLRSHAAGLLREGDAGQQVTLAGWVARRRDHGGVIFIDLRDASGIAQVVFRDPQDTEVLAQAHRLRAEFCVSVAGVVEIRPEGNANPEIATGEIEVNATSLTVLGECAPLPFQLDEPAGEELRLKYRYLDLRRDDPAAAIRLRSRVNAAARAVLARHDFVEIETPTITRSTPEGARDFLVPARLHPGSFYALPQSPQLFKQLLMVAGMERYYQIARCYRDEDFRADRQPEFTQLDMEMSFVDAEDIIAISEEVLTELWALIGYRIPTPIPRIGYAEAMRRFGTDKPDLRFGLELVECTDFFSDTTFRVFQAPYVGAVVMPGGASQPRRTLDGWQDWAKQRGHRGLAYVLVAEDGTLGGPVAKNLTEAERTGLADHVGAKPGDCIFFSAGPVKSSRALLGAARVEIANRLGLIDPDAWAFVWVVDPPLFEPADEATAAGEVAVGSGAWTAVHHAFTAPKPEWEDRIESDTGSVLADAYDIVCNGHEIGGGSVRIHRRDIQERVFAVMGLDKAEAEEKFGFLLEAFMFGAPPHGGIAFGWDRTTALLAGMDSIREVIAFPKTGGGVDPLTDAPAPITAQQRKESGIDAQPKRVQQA

[2] = molecular target: Shiga toxin 2 (Escherichia coli O157:H7) (UniProt P09385+P09386); test: E. coli 0.157:H7 Shiga Toxin SOP - stx2 screening assay; format: functional; parameters: scale not given: direction of the effect not stated beside the values; details: 30 µM

Row | Compound | Percent Effect [1] | Percent Effect [2]
1 | COCCN1C[C@H]2[C@@H](C1)N(C(=O)c1cccs1)CC[C@H]2OC | 0.503% | 3.28%
2 | CCc1[nH]ncc1C(=O)N1CCCN(Cc2cnn(C(C)C)c2)CC1 | 6.41% | 9.14%
3 | CC(=O)N1CCCCC1c1cc(C(=O)N2CCOCC2)[nH]n1 (centres undefined) | -0.551% | 15.2%
4 | CN(C)C(=O)N1CCc2c(CNc3ncccn3)cncc2C1 | 0.757% | -10.5%
5 | O=C(CCC1CC1)N1C[C@@H](CN2CCCC2)[C@@H](CO)C1 | 0.505% | -35.6%
6 | Cn1cc(CN2CCCn3cnc(COCC4CC4)c3C2)cn1 | 1.66% | -1.47%
7 | Cc1cccc2cc(CNCCCN3CCOCC3)c(=O)[nH]c12 | 0.253% | -27.9%
8 | Cn1cc(-c2ncnc3c2CCN(C(=O)N2CCOCC2)CC3)cn1 | -8.2% | -1.95%
9 | C1CCCN(c2nc(C3CC3)ns2)CC1 | -2.7% | -28.7%
10 | CC(C)OCCN1CCC(N2CCN(C)C2=O)CC1 | 0.182% | -16.8%
11 | NS(=O)(=O)CCNC(=O)c1nnn(-c2ccc(F)cc2)c1C1CC1 | -3.36% | -8.62%
12 | Cn1cc(CN2C[C@@H]3COC[C@]3(CNC(=O)c3ccsc3)C2)cn1 | 0.656% | -3.31%
13 | CCn1ccnc1CN1CCN(Cc2ccc(C#N)cc2)CC1 | -0.278% | -29.2%
14 | CNC(=O)[C@@H]1C[C@H]2CN(Cc3ccco3)C[C@H]2N1C | 1.3% | -1.93%
15 | O=C(CCN1CCCC1=O)NCc1cccnc1Oc1ccccc1 | -8.91% | 8.3%
16 | CC(=O)N1CCCN(C(=O)CCc2c(C)noc2C)CC1 | -5.26% | 2.24%
17 | COc1cccc2c1OCC(NC(=O)NC1CCN(C3CC3)CC1)C2 (centres undefined) | -3.21% | 3.63%
18 | NC(=O)Cn1cc(NC(=O)N2CCCC2)cn1 | -2.12% | -31.6%
19 | Cc1cc(Nc2nc(C)cs2)nc(C2CCCCN2CCO)n1 (centres undefined) | 0.7% | -34.2%
20 | COCCOc1cccc(C(=O)N2CCCC(n3cccn3)C2)c1 (centres undefined) | 1.18% | -14.5%
21 | Nc1nc2c(c(=O)[nH]1)CCN(C(=O)c1cccc3nccnc13)C2 | 6.9% | -31.4%
22 | CCc1n[nH]c(C2CN(CC(=O)NCCc3ccsc3)CCO2)n1 (centres undefined) | -5.2% | -20.2%
23 | O=C1NCC[C@]12CN(Cc1ccoc1)C[C@H]2c1ccccc1 | 1.06% | -14.1%
24 | Cc1ccc(NC2CCN(C(=O)Cn3nc(C)cc3C)CC2)nn1 | -3.3% | 28.3%
25 | CC(NC(=O)NCc1ccoc1)c1ccc2c(c1)CCC(=O)N2 (centres undefined) | -9.2% | -43.2%
26 | O=C1COC2(COCCN(Cc3cccnc3)C2)CN1c1ccoc1 (centres undefined) | 9.69% | -7.3%

Row | Compound | Percent Effect [1] | Percent Effect [2]
27 | COc1ccc(CCC(=O)NC2CCC(O)CC2)cc1OC (centres undefined) | -2.67% | 33%
28 | CC(NC(=O)CNCCn1cccn1)c1ccc2c(c1)OCCO2 (centres undefined) | -3.06% | 8.04%
29 | O=C(CCOc1ccccc1)N1CCC(Nc2cccnn2)CC1 | 4.24% | 6.7%
30 | O=C(NCCNc1ncccn1)Nc1cc(C(F)(F)F)c[nH]c1=O | -1.25% | 3.13%
31 | CCn1cc(NC(=O)C2CCN(Cc3ccccc3C#N)CC2)cn1 | 1.7% | -53.9%
32 | Cc1cc(C)n(-c2cncc(N3CCN(C(=O)C(C)(C)C)CC3)n2)n1 | 0.549% | -19.9%
33 | CCc1nnc2n1CCN(C(=O)c1cc3ccc(F)cc3nc1C)C2 | 1.79% | 8.5%
34 | Cc1nc2cc(=O)[nH]n2c(C)c1CC(=O)Nc1ccc2ccccc2n1 | 1.28% | 36.5%
35 | Cc1cccc(C(=O)Nc2ccc(OC3CCN(C)CC3)cc2)c1 | 0.862% | -60.2%
36 | Cc1ccc(OCC(=O)NS(=O)(=O)c2cccnc2)cc1C | -2.57% | 26.6%
37 | Cc1nc(CN2CCOC(CN(C)c3cccnn3)C2)cs1 (centres undefined) | -1.09% | 7.32%
38 | COCc1nc(C(=O)N2CCCCC2Cn2cc(C)cn2)cs1 (centres undefined) | 0.0865% | 5.33%
39 | CNc1cc(C2CCCN2Cc2ccccc2OCC(=O)O)ccn1 (centres undefined) | 5.46% | 4.73%
40 | Cc1nc2ccnn2c(C)c1CCC(=O)N1CCC(C(N)=O)CC1 | 0% | 13.3%
41 | Cc1cc(OCC(=O)N2CCCC(c3noc(C)n3)C2)no1 (centres undefined) | -1.75% | -41.1%
42 | CCn1nc(C)c(CCNC(=O)C2CCCN(CC(N)=O)C2)c1C (centres undefined) | -2.59% | 7.92%
43 | CC(=O)Nc1ncc(S(=O)(=O)Nc2ccc(F)cc2)s1 | 2% | -10.2%
44 | Cn1cnnc1C1CCCN(C(=O)NCCc2ccccc2F)C1 (centres undefined) | -6.03% | 15.6%
45 | Cn1cc(NS(=O)(=O)c2ccc(OC(F)(F)F)cc2)ccc1=O | 51.5% | -3.73%
46 | O=C(CCN1CCCN(c2nccs2)CC1)NCC1CCCCC1 | -3.75% | -2.79%
47 | O=C(C1CC=CC1)N1C[C@@H]2[C@@H](C1)OCC(=O)N2Cc1cccnc1 | 1.21% | -12.2%
48 | N#Cc1cc(NC(=O)c2ccsc2)ccc1N1CCC(O)CC1 | 3.33% | -57.5%
49 | O=S(=O)(CCCN1CCCC1Cn1cncn1)c1ccccc1 (centres undefined) | -1.76% | -32.7%
50 | CC[C@@]1(O)CCN(C(=O)c2ccc(SC)cc2)C[C@H]1O | -1.2% | 5.8%
51 | Cc1ncsc1C(=O)N1CCCC(c2noc(C(C)C)n2)C1 (centres undefined) | -6.6% | -6.13%
52 | O=C(Nc1ccccc1OC(F)F)C1=NN(c2ccccc2)C(=O)CN1 | 9.31% | -3.57%
